# From PubChem
# Shown are actives, neighbours in structure and some others; about 8% of the full set was active somewhere.
# FMDV antiviral – antivirals against foot and mouth disease virus; FMDV antiviral cell-based qHTS; Potency, µM (top dose mostly 57.9 µM), without a hit: at the highest dose activity change, negative = inhibition, actives largely listed as inhibitors; hit rate 1.2% among 410,000; calls by dose curve; tested in HEK293T cells; also: read-out not given here; potency is read from the fitted curve at half-maximal effect; % is scaled to controls: 0 for no effect and ±100 for the full control effect; nearly all actives have a fitted effect of over 45% in size
# SARS PLP yeast – inhibitors of SARS-CoV papain-like protease in yeast. Potency, µM (top dose mostly 32.9 µM), inactives show at the highest dose activity, positive = growth rescue, actives largely listed as activators. hit rate 0.19% among 330,000. S. cerevisiae expressing SARS-CoV PLpro, growth rescue; calls by dose curve; also: potency is read from the fitted curve at half-maximal effect; 0% is about no effect; nearly all actives have a fitted effect of over 55% in size
# HCMV antiviral – human cytomegalovirus inhibition | hit rate 4.5% among 410,000 | HFF cells, HCMV-luciferase reporter, 72 h; stronger effect = lower value | activity change, negative = inhibition, % at 57.5 µM | AID 1259415; in the data active = activity change below about -60%; inconclusive = no clear call, values can overlap the other calls; inactive = above about -39%; also: % is scaled to controls: 0 for no effect and ±100 for the full control effect
#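 Steps: HFFs plated, 16 h 37C; compounds added; HCMV-luciferase added to MOI 1 PFU/cell; 72 h 37C; OneGlo reagent, 5 min room temperature; luminescence read, normalized to controls.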
# MARV entry inh – inhibitors of Marburg virus binding or cell entry | Marburg virus pseudotyped entry inhibition, cell reporter | Potency, µM (series often up to 37.8 µM), without a hit: at the highest dose activity change, negative = inhibition, actives largely listed as inhibitors | hit rate 1.8% among 300,000 | AID 540276; calls by dose curve; tested in HEK293 cells; also: potency is read from the fitted curve at half-maximal effect; % is scaled to controls: 0 for no effect and ±100 for the full control effect
# HCV inhibitor – HCV inhibition; Potency, µM (titrated, usually from 41.8 µM), for inactives: at the top dose activity change, negative = inhibition, hits mostly inhibitors; Huh7.5.1 HCVcc-Cre infection, luciferase reporter, 44 h; hit rate 3.4% among 340,000; active = well fitted inhibition curve with a large enough effect; inconclusive = small, poorly fitted or top-dose-only effect, or another doubt; inactive = no such curve, though single readings can be large or run the other way; also: potency is read from the fitted curve at half-maximal effect; % is scaled to controls: 0 for no effect and ±100 for the full control effect
#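 After 44 h co-culture of compound, cells and HCVcc-Cre (~0.5 moi), substrate is added for 15 min at room temperature and luciferase measured over 15 sec. Cells were seeded at 1,000/well and pre-cultured 4 h.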
# LASV entry inh – Lassa virus entry inhibition | Lassa virus pseudotype entry inhibition, cell reporter | Potency, µM (highest dose often 37.9 µM), for inactives: at the top dose activity change, negative = inhibition, usual class: inhibitors | hit rate 1.2% among 300,000 | AID 540256; calls by dose curve; tested in HEK293 cells; also: potency is read from the fitted curve at half-maximal effect; % is scaled to controls: 0 for no effect and ±100 for the full control effect; nearly all actives have a fitted effect of over 50% in size
# Numbers without * were called inactive; u = inconclusive; x = no result given; [ ] = remark or other dose.
SMILES,FMDV antiviral,SARS PLP yeast,HCMV antiviral,MARV entry inh,HCV inhibitor,LASV entry inh
O=C1CCN(Cc2ccccc2)CCN1CCOc1ccccc1,10%,2%,-77*,x,u,x
COc1ccc(-c2cc(C(=O)Nc3cnn(Cc4ccc(F)cc4)c3)no2)cc1OC,-13%,x,-7,-23%[46.1 µM],x,u
Cc1ccc(-n2nc3c(N4CCCC(C(=O)NCc5ccccc5C)C4)nnc(C)c3c2C)cc1 (stereo unspecified),11%,x,-64*,x,x,-3%[46.1 µM]
CCCCN(CCCNC(=O)c1ccc2c(c1)NC(=O)CN2C)c1ccccc1,22µM*,x,-98*,x,x,x
C[C@@H]1CN([C@@H](C)CO)C(=O)CCCn2nncc2CO[C@@H]1CN(C)S(=O)(=O)c1cccc(C#N)c1,-10%,x,2,x,x,x
CSCCC(NC(=O)c1ccccc1Cl)C(=O)NCC(c1ccco1)N1CCCCC1 (stereo unspecified),0%,0%,-34,u,-4%,6%
O=[N+]([O-])c1cc(-c2nc(-c3ccccc3)no2)ccc1NC1CCCC1,45%,x,29,u,x,-6%[46.1 µM]
Cc1sc2nc[nH]c(=O)c2c1-c1ccc(Cl)cc1,-19%,-2%,-74*,u,-12%,16%[46.1 µM]
CS(=O)(=O)Nc1ccc(N2CCN(c3ccc(C(F)(F)F)cn3)CC2)nc1,u,0%,u,-22%,11µM*,5%
O=C1c2ccccc2C(=O)c2ccccc21,1%,x,x,x,x,x
Nc1ncnc(NCc2ccccc2)c1[N+](=O)[O-],9%,8%,-70*,-12%,12%,5%
COc1ccc(C(=O)CSc2nc3ncccc3[nH]2)cc1OC,-29%,1%,-25,-10%[46.1 µM],u,6%
Cc1ccc(C)c(-c2csc(N/N=C/c3ccco3)n2)c1,-9%,-2%,u,5µM*,13µM*,2µM*
CS(=O)(=O)c1cccc(Nc2cc3c(cn2)cc(-c2ccccc2)n3Cc2ccccc2)c1,x,x,15,x,x,x
COC(C/C=C/C(=O)COCc1ccccc1)OC,-4%,-4%,2,x,56%,x
NS(=O)(=O)c1ccc(NC(=O)CN2CCN(S(=O)(=O)/C=C/c3ccccc3)CC2)cc1,-2%,5%,-100*,-18%[46.1 µM],-13%,-1%
COc1cccc(C(=O)C2CCCN(Cc3cccc(-n4nc(C)cc4C)c3)C2)c1 (stereo unspecified),u,0%,6,x,35µM*,x
O=C(C1CCCCN1S(=O)(=O)c1ccccc1)N1CCN(C(c2ccccc2)c2ccccc2)CC1 (stereo unspecified),-19%,-2%,32,u,13µM*,-38%
O=C(c1ccc2c(c1)OCO2)N(c1ccc(Br)cc1)C1C=CS(=O)(=O)C1 (stereo unspecified),-19%,0%,-60*,-4%,8%,-7%
CCCCCC(=O)NC(=S)Nc1ccc(N2CCOCC2)cc1,20%,13µM*,-27,25%,5%,1%
O=C(Nc1ccc(OC(F)(F)F)cc1)N1CCc2nc(NCc3cccc(Oc4ccccc4)c3)ncc2C1,-30%,x,-92*,x,x,x
COc1cc(CN2CCNC(=O)C2CC(=O)N2CCCO2)cc(OC)c1 (stereo unspecified),-5%,0%,0,5%,14%,12%[46.1 µM]
COc1cccc(-c2nc(-c3ccccc3)no2)c1,3%,-3%,285,u,-6%,14µM*
COC(=O)[C@@]1(C=C[C@@H](C)[C@H](OC)c2ccccc2Br)[C@@H]2OCCC[C@@H]21,x,x,x,-4%[14.2 µM],x,x
Cc1cc(NS(=O)(=O)c2ccc(NC(=O)c3c(F)c(F)c(F)c(F)c3F)cc2)nc(C)n1,38%,2%,u,13%,12%,0%
SMILES,FMDV antiviral,SARS PLP yeast,HCMV antiviral,MARV entry inh,HCV inhibitor,LASV entry inh
C/C(=N\NC(=O)CNC(=O)C(c1ccccc1)c1ccccc1)c1ccc(C(C)(C)C)cc1,-2%,-1%,-76*,-6%,21%,-5%
CCc1nc2ccc(C(=O)Nc3cccc(C(C)=O)c3)cc2nc1CC,u,4%,-16,-9%,u,-4%
Cc1ccc(N2CCN(C(=O)c3cnn(-c4ccc(C)c(C)c4)c3C3CCNCC3)CC2)c(C)c1,-13%,x,-97*,x,x,u
COc1cc(OC)cc(-c2cc3c(Nc4cccc(S(C)(=O)=O)c4)nccc3n2C)c1,x,x,-14,x,x,x
CN(c1ccccc1)S(=O)(=O)c1ccc(C(=O)N2CCc3ccccc3C2)cc1,-24%,-3%,-19,x,u,x
Cc1ccccc1NC(=O)CSc1nc2c(oc3ccccc32)c(=O)n1-c1ccccc1F,-3%,x,-10,-5%[46.1 µM],x,x
CCOC(=O)c1c(-c2ccc(C)cc2)csc1NC(=O)c1cc(=O)c2cc(C)cc(C)c2o1,-13%,x,5,1%[46.1 µM],x,19%[46.1 µM]
COC(=O)c1cnn(-c2ccc(F)cc2F)c1/C=N/NC(N)=S,u,1%,-11,x,10µM*,x
COc1cc2[nH]c3c(N4CCN(c5ccccn5)CC4)ncnc3c2cc1OC,18µM*,10%,x,10µM*,6.3µM*,u
Cc1ccc(C(C(=O)NCc2ccc(F)cc2)N(Cc2ccco2)C(=O)c2snc(C(N)=O)c2N)o1 (stereo unspecified),18%,-1%,-81*,u,u,u
c1cncc(OC2CCN(Cc3ccc4c(c3)CN(Cc3ccc5c(c3)CCO5)CCO4)CC2)c1,-25%,x,x,x,x,x
COc1ccc(N=C2S/C(=C\c3ccc(Cl)c([N+](=O)[O-])c3)C(=O)N2CCN(C)C)cc1,28µM*,-3%,-39,x,u,x
COc1cccc(C(=O)N/N=C(/CCC(=O)O)c2ccccc2)c1,-12%,7%,7,u,1%,-12%
CCCCN(CC)CCCNC(=O)c1csc2c1CCCCC2,u,1%,u,u,35µM*,-25%
Cc1ccc(-c2csc(NC(=O)CSc3nc4ccccc4c(=O)n3CCCN(C)C)n2)cc1,2%,-1%,24,u,1.4µM*,u
CC(C)C(C(=O)O)N1CCS(=O)(=O)CC1 (stereo unspecified),-5%,0%,7,4%[46.1 µM],4%,22%
O=C(Nc1ccc(F)cc1F)c1csc(-c2ccccc2)n1,35%,-1%,36,29%[46.1 µM],u,6%
COc1cc2ncnc(NCc3ccco3)c2cc1OC,-26%,0%,-8,x,-7%,x
